Hits are enriched below; roughly 1.2% of the tested compounds scored in any of these assays.
Rv3671c inh: Rv3671c serine protease inhibitors, primary screen, biochemical, fluorescence polarization, M. tuberculosis H37Rv. inhibition, % at 5.96 µM. 0.048% of 320,000 active. P9WHR9; in the data active = inhibition above about 38%;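 also: extracellular domain of Rv3671c used as enzyme; 0% = enzyme with DMSO and 100% = no enzyme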
SSB-PriA inh: inhibitors of Klebsiella pneumoniae PriA binding to SSB C-terminal tail, primary screen, biochemical, AlphaScreen. inhibition, % at 33 µM. 0.6% of 430,000 active. AlphaScreen SSBct-PriA binding, biotinylated peptide. PriA–SSB C-terminal tail interaction (Klebsiella pneumoniae); in the data active = inhibition mostly above about 37%, no sharp cut-off; inactive = mostly below about 20%;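 also: plate controls were negative control peptide for no effect and reference peptide for full effect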
PrPC TRFRET: inhibitors of human cell surface prion protein PrPC, primary screen, cell-based, TR-FRET; TR-FRET read-out; inhibition, % at 13.8 µM; 0.43% of 370,000 active; in the data active = inhibition above about 24%; also: 0% = median of the test wells and 100% = reference compound wells
FadD28 FP inh: inhibitors of FadD28 bisubstrate probe binding, primary screen, biochemical, fluorescence polarization, single point; Mycobacterium tuberculosis FadD28 fatty-acid-AMP ligase; inhibition, % at 12.5 µM; 0.22% of 360,000 active; in the data active = inhibition above about 8.5%, passing the limit was not always enough
UGM FP inh: M. tuberculosis UGM enzyme inhibitors, primary screen, biochemical, fluorescence polarization, single point. UDP-galactopyranose mutase (Mycobacterium tuberculosis (strain ATCC 25618 / H37Rv)), …. purified UGM, fluorescence polarization probe displacement. inhibition, % at 10 µM. 0.06% of 320,000 active. AID 504406, 2011; in the data active = inhibition above about 10%, passing the limit was not always enough
Target sequence (P9WIQ1 whole entry, looked up): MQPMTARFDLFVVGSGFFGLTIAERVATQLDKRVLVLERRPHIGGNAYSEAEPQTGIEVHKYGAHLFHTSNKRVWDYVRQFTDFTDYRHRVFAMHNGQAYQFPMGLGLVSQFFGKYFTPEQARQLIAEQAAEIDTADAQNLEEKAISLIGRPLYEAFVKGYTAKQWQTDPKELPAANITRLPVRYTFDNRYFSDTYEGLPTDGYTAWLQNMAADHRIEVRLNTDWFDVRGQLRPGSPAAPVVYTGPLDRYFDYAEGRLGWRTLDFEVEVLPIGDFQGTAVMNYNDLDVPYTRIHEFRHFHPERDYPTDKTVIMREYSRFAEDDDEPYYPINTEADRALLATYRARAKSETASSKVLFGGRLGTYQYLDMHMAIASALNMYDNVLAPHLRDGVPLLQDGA
PrP UTR inh: inhibition of PrP 5' UTR reporter expression; cell-based PrP 5' UTR mRNA reporter, plate reader; inhibition, % (test concentration not listed); 0.35% of 340,000 active; AID 488862, 2010; in the data active = inhibition above about 52%; also: 0 = median of the neutral control wells
* hit, by the source's call; ! = not active in a repeat.

Results for CC1(C)CC(=NNC(=S)Nc2ccccc2F)c2cc(O)ccc2O1 ?
SSB-PriA inh: 45*

How did CCCN1CCCc2cc(CCNC(=O)c3ccccc3OCC)ccc21 do in these assays?
SSB-PriA inh: 74*

How did Cc1nc(NC(=O)COc2ccnc3c2CCCC3)sc1C do in these assays?
SSB-PriA inh: -9

How did O=c1cc[nH]c2c(=O)cc[nH]c12 do in these assays?
SSB-PriA inh: 22

How did O=[N+]([O-])c1cc(S(=O)(=O)NC2=NCCCCC2)ccc1NCC1CCCCC1 do in these assays?
Rv3671c inh: 5; SSB-PriA inh: 41*; PrPC TRFRET: -5; FadD28 FP inh: -2; UGM FP inh: -1; PrP UTR inh: 41

How did CCCC1=NN2C(=N)/C(=C\c3cc(C)n(Cc4ccccc4)c3C)C(=O)N=C2S1 do in these assays?
Rv3671c inh: 3; SSB-PriA inh: -5; PrPC TRFRET: 0; FadD28 FP inh: -1; UGM FP inh: -4; PrP UTR inh: -5

What do the screens show for `Cc1cc(N=Nc2ccc(Cl)cc2)cc(CN2CCOCC2)c1O`?
Rv3671c inh: 4; SSB-PriA inh: 49*; PrPC TRFRET: -6; FadD28 FP inh: -2; UGM FP inh: 0; PrP UTR inh: 11

How did O=C(O)c1cc(Br)ccc1NN=C1CCCCC1 do in these assays?
Rv3671c inh: 9; SSB-PriA inh: 4; PrPC TRFRET: -4; FadD28 FP inh: 12*; PrP UTR inh: -35

What do the screens show for `COc1ccc(C(=O)CN2CCN(CCN3C(=O)c4cccc5cccc(c45)C3=O)CC2)cc1`?
Rv3671c inh: -3; SSB-PriA inh: 62*!; PrPC TRFRET: -26; FadD28 FP inh: -2; UGM FP inh: 2; PrP UTR inh: -8

How did COc1cccc(N2CC(NC(=O)NCCC3=CCCCC3)CC2=O)c1 (centres undefined) do in these assays?
SSB-PriA inh: -15

How did CC(C)S(=O)(=O)c1ccc(C(=O)Nc2nc(-c3ccccn3)cs2)cc1 do in these assays?
SSB-PriA inh: 106*

What do the screens show for `Nc1ccc2nc(-c3ccccn3)[nH]c2c1`?
Rv3671c inh: 33; SSB-PriA inh: 96*; PrPC TRFRET: -2; FadD28 FP inh: inconclusive; UGM FP inh: 1; PrP UTR inh: -92

What do the screens show for `O=[N+]([O-])c1ccc(-c2cn3c(n2)SCC3)cc1`?
Rv3671c inh: -2; SSB-PriA inh: 5; PrPC TRFRET: -43; FadD28 FP inh: 0; UGM FP inh: -1

Results for CCc1noc(C)c1C(=O)NNC(=O)COc1ccc(C)cc1 ?
Rv3671c inh: 5; SSB-PriA inh: -12; PrPC TRFRET: 1; FadD28 FP inh: 20*; UGM FP inh: 1; PrP UTR inh: -7

Results for O=C(N/N=C/c1cccnc1)c1cc2c(ccc3ccccc32)o1 ?
Rv3671c inh: -7; PrPC TRFRET: -6; FadD28 FP inh: -5; UGM FP inh: 1; PrP UTR inh: -9

What do the screens show for `CC(C)Oc1ccccc1C1CC(=O)Nc2cc3c(cc21)OCCO3` (centres undefined)?
Rv3671c inh: 0; SSB-PriA inh: 18; PrPC TRFRET: 14; FadD28 FP inh: 1; UGM FP inh: -1; PrP UTR inh: 61*

How did O=C(N/N=C/c1cc(Cl)c(O)c(Cl)c1)c1cc2c(ccc3ccccc32)o1 do in these assays?
Rv3671c inh: 29; PrPC TRFRET: -5; FadD28 FP inh: 39*; UGM FP inh: 3; PrP UTR inh: -21

How did Cc1cc(NC(=O)COc2ccc3ccccc3c2)ccc1N1CCCCC1=O do in these assays?
SSB-PriA inh: 9

What do the screens show for `COc1ccccc1C(=O)N1CCc2cc(S(=O)(=O)NC3CCCC3)ccc21`?
SSB-PriA inh: -7

Results for O=C(c1ccc2ncsc2c1)N1CCC(Oc2ncccc2Cl)CC1 ?
SSB-PriA inh: 3

Results for COc1ccc(-c2nc(C#N)c(N3CCN(C)CC3)o2)cc1 ?
SSB-PriA inh: 54*

Results for CCCOc1ccc(CNC(=O)CCn2cnc3c([nH]c4ccc(F)cc43)c2=O)cc1 ?
SSB-PriA inh: 2

How did O=C(NCCn1ccnc1-c1ncccn1)c1ccccc1Cl do in these assays?
SSB-PriA inh: 78*

How did CCOc1ccccc1NC(=O)CSc1nccn1-c1ccc(C(=O)NCc2cccs2)cc1 do in these assays?
SSB-PriA inh: 40*

Results for CCc1noc(C)c1C(=O)NNC(=O)COc1ccc(C)c(C)c1 ?
Rv3671c inh: -10; SSB-PriA inh: -11; PrPC TRFRET: -3; FadD28 FP inh: -2; UGM FP inh: 1; PrP UTR inh: 9

How did Cc1occc1-c1nnc2sc(/C=C/c3ccc(C(C)C)cc3)nn12 do in these assays?
SSB-PriA inh: 2

How did CCCCC1=CC2=C(c3ccco3)C(=O)C(C)(OC(=O)c3ccc(OC)cc3)C(=O)C2=CN1CCOC (centres undefined) do in these assays?
Rv3671c inh: 15; SSB-PriA inh: -5; PrPC TRFRET: -1; FadD28 FP inh: -1; UGM FP inh: 2; PrP UTR inh: -10

Results for O=C1C=CC(=O)c2c(O)c(CO)c(CO)c(O)c21 ?
SSB-PriA inh: 4; PrPC TRFRET: -18; FadD28 FP inh: 18*; PrP UTR inh: -5

What do the screens show for `CC(=O)N(C)c1ccc(OCC(O)CN2CCN(c3ccccn3)CC2)cc1` (centres undefined)?
SSB-PriA inh: -5

What do the screens show for `O=C(NCCO)c1cc2cc(Cl)ccc2o1`?
SSB-PriA inh: -11

What do the screens show for `O=C(Nc1ccc(Nc2ccccc2)cc1)C(=O)c1c[nH]c2ccccc12`?
SSB-PriA inh: 48*

How did COc1ccccc1CCNC(=O)c1c[nH]c(=O)n(Cc2ccccc2F)c1=O do in these assays?
SSB-PriA inh: -19

Results for O=c1cc(-c2ccccc2)[nH]n1-c1nc2ccccc2[nH]1 ?
Rv3671c inh: 5; SSB-PriA inh: 69*; PrPC TRFRET: -7; FadD28 FP inh: 0; UGM FP inh: 1; PrP UTR inh: -11

How did CCCN1CCCc2cc(CCNS(=O)(=O)c3ccc(CC)cc3)ccc21 do in these assays?
SSB-PriA inh: 51*

What do the screens show for `Cc1cccc2sc(NC(=O)CCc3csc(NC(=O)c4ccc[nH]c4=O)n3)nc12`?
SSB-PriA inh: -7

How did CCOC(=O)/C(=N\Nc1ccccc1)N1CC1 do in these assays?
Rv3671c inh: 6; PrPC TRFRET: 6; FadD28 FP inh: -4; UGM FP inh: 1; PrP UTR inh: -38

Results for CC(C)(C)n1nc2c(c1NC(=O)CC(c1ccccc1)c1ccccc1)CS(=O)(=O)C2 ?
SSB-PriA inh: -9

How did Cc1cc(OC2CN(S(=O)(=O)c3ccc4c(c3)OCCO4)C2)cc(=O)o1 do in these assays?
SSB-PriA inh: -11

What do the screens show for `CCNC(=O)N(C)C[C@H]1COCCO1`?
SSB-PriA inh: 0

Bioassay records (PubChem BioAssay)
